We go through 14 compounds from publication PMC5540273 (PLoS ONE, 2017).
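Also: kd values determined as follow-up on hits from a single-replicate KINOMEscan panel screen.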

One experiment has as its system PDGFRA.
The term Kd denotes the free concentration of one partner at which half of the binding sites on the other are occupied at equilibrium, for simple one-to-one binding. Read a high Kd as lower affinity. For `CC(=O)Nc1nc2cnc(Nc3cc(NC(=O)c4cccc(CCC#N)c4)ccc3C)nc2s1`, the Kd is more than 10 µM.

`Cn1ccc2ncnc(Oc3ccc(NC(=O)Nc4ccccc4)cc3)c21`: the Kd was found to be 0.025 µM.

With `O=C(Nc1ccccc1)Nc1cccc(Oc2ccc3nccn3n2)c1`, the Kd was determined as 0.0036 µM.

In turn, `Cc1cccc(-c2nc(-c3ccc(S(C)(=O)=O)cc3)sc2-c2ccnc(NCCc3ccccc3)c2)c1` registered a Kd of 0.55 µM.

The next experiment has as its system PDGFRB.
As to `CC(=O)Nc1nc2cnc(Nc3cc(NC(=O)c4cccc(CCC#N)c4)ccc3C)nc2s1`, the Kd was more than 10 µM.

For the compound `CC(C)(C)c1ccc(C(=O)Nc2cn3cc(-c4cccnc4)ccc3n2)cc1`, the Kd came out at 0.22 µM.

`Cn1ccc2ncnc(Oc3ccc(NC(=O)Nc4ccccc4)cc3)c21` displayed a Kd of 0.016 µM.

`Cc1ccc(NC(=O)Nc2cccc(Cl)c2)cc1-c1ccc(C(=O)Nc2ccncc2)cc1` [GSK1398468]: the dissociation constant (Kd) was 0.05 µM.

For the compound `Fc1cc(Cl)ccc1Nc1ccnc2cc(-c3ccc(CN4CCCCC4)o3)ccc12` [GW560116], the Kd was 0.21 µM.

Consider `Fc1cc(Cl)ccc1Nc1ccnc2cc(I)ccc12` [GW551191], for which the affinity, expressed as Kd, was 0.41 µM.

As to `Cc1ccc(NC(=O)Nc2cc(C(C)(C)C)nn2-c2ccccc2)cc1` [GSK1014915], the Kd is 0.34 µM.

`COC(=O)c1c(-c2ccccc2)c2cc(C(=O)O)ccc2c(=O)n1Cc1ccccc1` came in with a Kd of 0.075 µM.

In turn, `O=C(Nc1ccccc1)Nc1cccc(Oc2ccc3nccn3n2)c1` showed a Kd of 0.001 µM.

Compound `Cc1ccc(C(=O)Nc2ccc(Nc3ccnc4cc(-c5ccccn5)ccc34)cc2O)cc1.Cl` [GW440146] yielded a Kd of 0.48 µM.

Turning to `COC(=O)c1c(-c2ccccc2)c2cc(OC)ccc2c(=O)n1Cc1ccccc1`, binding was put at a Kd of 0.11 µM.

The compound `Cc1cccc(-c2nc(-c3ccc(S(C)(=O)=O)cc3)sc2-c2ccnc(NCCc3ccccc3)c2)c1` showed a Kd of 0.068 µM.

For the next experiment, the system named is PDPK1.
Compound `CCCc1ccc(S(=O)(=O)NC2CCN(c3ccnc(Nc4ccc(F)cc4)n3)C2)cc1` (stereo not shown) [GSK1379715] registered a Kd of more than 10 µM.

As to `Fc1cc(Cl)ccc1Nc1ccnc2cc(-c3ccc(CN4CCCCC4)o3)ccc12` [GW560116], the Kd was more than 10 µM.

In turn, `CCn1c(-c2ccccn2)nc2cnccc21` [SB-736398] registered a Kd of more than 10 µM.
